Pf growth 48h = P. falciparum growth inhibition at 48 hours (one generation). P. falciparum luciferase growth in erythrocytes, 48 h. Potency, µM (titrated, usually from 28.7 µM), without a hit: at the top dose activity change, negative = inhibition, hits mostly inhibitors. 310,000 compounds, 5.9% hits. AID 504832; further: potency means the concentration at half of the fitted maximal effect; on the % scale 0 is the no-effect control and ±100 the full control effect
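Read-out is firefly luciferase luminescence from an integrated reporter in P. falciparum, so falling signal marks reduced parasite growth. Infected erythrocytes were at 2% hematocrit and 0.1% parasitemia (final) in Albumax-supplemented RPMI 1640.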
Shiga inhibitor = Shiga toxin inhibition | Vero cells, Shiga toxin protein synthesis inhibition reporter | inhibition, % at 38.7 µM | 290,000 compounds, 9.2% hits | AID 2315; in the data active means inhibition mostly above about 28%, no sharp cut-off; inactive means mostly below about 43%; further: 0% is about no effect
CHX counter = counter-screen hit for Shiga toxin inhibitors, cycloheximide. cell reporter, cycloheximide protein synthesis inhibition counterscreen. max response, %. 300,000 compounds, 12% hits. AID 2314; in the data active means max response mostly above about 13%, no sharp cut-off; inactive means mostly below about 14%; further: read at 38.3 µM for the half of the compounds with a filed dose; 0% is about no effect
NS1 function inh = blocks influenza NS1 protein function; Potency, µM (series often up to 46.1 µM), without a hit: at the highest dose activity, positive = more growth; 270,000 compounds, 0.4% hits; AID 2326; calls by dose curve; further: potency means the concentration at half of the fitted maximal effect; actives are rising curves; nearly all actives have a fitted effect of over 50% in size
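In this qHTS, NS1 from influenza A is expressed in budding yeast, where it slows growth. Cells are switched from glucose to 2% galactose medium (pH 6.0, -URA), treated with compound, and growth recovery is read at OD600.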
Pf growth 96h = inhibits malaria parasite growth, 96 h | P. falciparum luciferase reporter growth, 96 h | Potency, µM (series often up to 28.7 µM), without a hit: at the top dose activity change, negative = inhibition, actives largely listed as inhibitors | 320,000 compounds, 6.9% hits; further: potency means the concentration at half of the fitted maximal effect; on the % scale 0 is the no-effect control and ±100 the full control effect
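Delayed-death screen, second-generation endpoint: infected erythrocytes, 2% hematocrit, 0.05% parasitemia final; 96 hours at 37 C, 5% CO2; luciferase detection reagent; luminescence decrease equals reduced growth.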
An asterisk follows results filed as active; i = inactive; ? = inconclusive; . = not tested or not shown; + = active, no number; [ ] = another dose, or the depositor's remark. Hits are enriched below; roughly 21% of the tested compounds scored in any of these assays. Unless noted, the call rests on the fitted dose curve; in most records, active means well fitted inhibition curve with a large enough effect; inconclusive means small, poorly fitted or top-dose-only effect, or another doubt; inactive means no such curve, though single readings can be large or run the other way.

SMILES | Pf growth 48h | Shiga inhibitor | CHX counter | NS1 function inh | Pf growth 96h
Cc1nc2ccccc2nc1OCc1ccccc1 | 16% | 25 | 18* | -20% | 29%
COc1ccc2[nH]c(=O)c(CNc3ccccc3)cc2c1 | 33% | 73* | 43* | 13% | ?
O=C(Nc1cccc(-c2nc3ccccc3[nH]2)c1)c1cccc(NC(=O)c2ccco2)c1 | ? | -19 | -7 | 4% | .
NS(=O)(=O)c1ccc(NC(NC(=O)c2cccnc2)C(Cl)(Cl)Cl)cc1 (configuration not stated) | 4% | -8 | -4 | -1% | 0%
CCOc1ccc(NC(=S)/C(=C(\[O-])c2ccc(C)c([N+](=O)[O-])c2)[n+]2ccccc2)cc1 | ? | 41* | 33* | 2% | .
O=C(Nn1c(C2CCC2)nc2ccccc2c1=O)c1cccs1 | 6% | 15 | 10 | . | ?
COC(=O)c1cc(/C=C/c2ccccc2)[nH]n1 | 62% | 25* | 20* | -32% | -93%
CCCn1c(NC(=O)c2cccc(S(=O)(=O)N3CCCC3)c2)nc2ccccc21 | ? | 0 | -8 | -33% | 9.3µM*
O=C(c1ccc2nc[nH]c2c1)N1CCN(c2cccc(Cl)c2)CC1 | 13µM* | -15 | -2 | -24% | 5.9µM*
CCOP(=O)(c1ccccc1)c1nc(-c2ccccc2C)oc1N1CCCCC1 (configuration not stated) | 13µM* | -21 | 0 | -104% | -30%
CC1CCCCN1CCNC(=O)c1ccc2c(c1)N(Cc1ccccc1F)C(=O)c1ccccc1S2=O (configuration not stated) | ? | -11 | -5 | -22% | 5.9µM*
CCOC(=O)c1oc2c(c1C)C(=O)CCC2 | 8% | 36 | 9 | -15% | 2%
CCOc1ccc(OCCN2CCCCC2)cc1 | 21% | 23 | 7 | 14% | ?
Cn1nc(C(=O)Nc2ccc3c(c2)OCCO3)c2ccccc2c1=O | 22% | . | . | . | 28%
COc1ccc(/C=C/c2nc(N)nc(-c3ccccc3O)n2)cc1OC | -29% | 4 | 15* | 13% | ?
C/C(=N\NC(=O)c1c(Cl)cnn1C)c1cccc(NC(=O)C(C)C)c1 | 1% | -5 | 1 | -6% | -21%
OC1(Cc2cc(-c3ccccc3)no2)CCN(CCCc2ccccc2)CC1 | 6.6µM* | 6 | 3 | 9% | 3.3µM*
O=C(OCc1ccc(Cl)c(Cl)c1)c1cccnc1Cl | -3% | 25 | 23* | -40% | 9%
O=C(CCn1c(=O)oc2ccccc21)N1CCN(c2ccccc2F)CC1 | 8% | 27 | 0 | -6% | ?
COc1ccc(C2C(C(=O)N3CCC4(CC3)OCCO4)CC(=O)N2c2ccc(OC)cc2)cc1 (configuration not stated) | 12µM* | -7 | -2 | 1% | .
Cc1ccc(NC(=S)NC(=O)Cc2ccccc2)c(O)c1 | 7% | 29 | 32* | -9% | -9%
Nc1nc(-c2ccc(Cl)cc2)nnc1-c1ccc(Br)cc1 | 87% | 96* | 52* | -3% | 122%
COc1ccccc1OCc1nn[nH]n1 | 5% | -4 | 1 | 8% | 79%
Cn1cnnc1SCC(=O)c1ccc(O)c(O)c1 | 26% | -3 | -2 | . | ?
COc1ccc2[nH]c(N=Nc3ccccc3C)c(O)c2c1 | 83% | + | 16 | 3% | -29%
SMILES | Pf growth 48h | Shiga inhibitor | CHX counter | NS1 function inh | Pf growth 96h
Nc1nc(N)nc(-c2ccccc2O)n1 | 35% | 47* | 31 | -7% | ?
O=C(c1ccc([N+](=O)[O-])s1)N1CCN(c2cccc(Cl)c2)CC1 | ? | -6 | 0 | -36% | 12µM*
COCC(C)NC(=O)c1ccccc1[N+](=O)[O-] (configuration not stated) | 8% | -4 | -3 | 1% | ?
CC(O)CNC(=O)C1CCN(Cc2ccc(OCc3ccccc3)cc2)CC1 (configuration not stated) | 9% | 130* | 37* | -11% | 29%
Cc1nc(SCCOc2ccc(F)cc2)c2ccccc2n1 | 49% | 79* | 25* | . | -1%
CCCC1([C@H](O)C/C=C/[C@H]2[C@H](O)CC(=O)[C@@H]2CCCCCCC(=O)OC)CCC1 | . | -5 | -3 | . | .
COc1ccccc1NS(=O)(=O)c1cn(C)cn1 | -6% | 24 | 6 | -9% | ?
COc1ccc(C2C(C(=O)N3CCC(C(N)=O)CC3)CC(=O)N2c2ccc(OC)cc2)cc1 (configuration not stated) | ? | -4 | 6 | . | 5.2µM*
CC(OC(=O)c1cc(=O)c2cc(Cl)ccc2o1)C(=O)N1CCCC1 (configuration not stated) | -25% | . | . | . | 15%
Cc1occc1C(=O)NNC(=S)Nc1cccc([N+](=O)[O-])c1 | 21% | 86 | 20 | 5% | 39%
Cc1ccc2cc(CN(CC3CCCO3)S(=O)(=O)c3cccc4nsnc34)c(=O)[nH]c2c1 (configuration not stated) | 9.3µM* | -6 | -4 | -3% | -1%
CC(=O)N(C)c1ccc(NS(=O)(=O)c2cc(Cl)ccc2Cl)cc1 | -11% | -2 | -3 | 7% | -8%
CCCN(CCC)CCNC(=O)C1CC(=O)N(c2ccc(OC)cc2)C1c1ccc(OC)cc1 (configuration not stated) | ? | -14 | -3 | -3% | 1.7µM*
O=C(CN1C(=O)S/C(=C/c2ccc(N3CCOCC3)cc2)C1=O)N1CCOCC1 | 86% | 36* | 17* | 4% | 151%
O=C(Nc1cccc(NC(=O)c2cccnc2)c1)c1cccnc1 | 8% | -3 | -4 | 9% | 72%
CC(=O)c1ccc(N2Cc3ccccc3C2=NC(=O)c2cccs2)cc1 | 112% | 60* | 26* | 8% | 81%
CCN(CCCNC(=O)C1CCCN(S(=O)(=O)c2cnc[nH]2)C1)c1ccccc1 (configuration not stated) | 3% | -4 | -7 | 4% | -68%
Cc1ccc(C(=O)N/N=C/c2ccc(-c3cccc(C(F)(F)F)c3)o2)cn1 | -18% | 16 | -4 | 1% | -1%
CCOC(=O)CN1CCS(=O)(=O)CC1 | 7% | 15 | -4 | 0% | 28%
CCN(CC)CCC(=O)N1c2ccccc2Sc2ccc(Cl)cc21 | ? | . | . | . | 1.7µM*
COc1cc2cc(CN(CCO)S(=O)(=O)c3ccccc3Cl)c(=O)[nH]c2cc1OC | ? | -21 | -10 | -14% | -4%
Cc1ccc(-c2nnn(CC(=O)N3CCN(c4nc5ccccc5s4)CC3)n2)cc1 | 15% | 7 | 1 | -4% | .
O=C(CCC(=O)Nc1nnc(C2CCCCC2)s1)Nc1ccccc1 | 22% | 5 | 1 | -3% | 9%
CN(Cc1nc(Cc2ccccc2F)no1)[C@@H]1CS(=O)(=O)C[C@H]1O | 34% | 1 | 0 | 0% | 12µM*
COc1ccc(S(=O)(=O)NN(C)c2ncc(C(F)(F)F)cc2Cl)cc1 | -4% | 1 | -5 | . | 1%
Cc1cc2cc(CN(CC3CCCO3)C(=S)Nc3ccccc3)c(=O)[nH]c2cc1C (configuration not stated) | 12µM* | -20 | -2 | 22% | 9%
O=C(Cn1cnc2ccccc2c1=O)Nc1nc2ccccc2s1 | 30% | 15 | -2 | 5% | 32%
